# Records with an inconclusive call do not appear. A call without a number means that no potency is given here. The source made the active and inactive calls. Calls follow the shape of the full dose curve.
# Biological target: Tyrosine-protein kinase ABL1 (Homo sapiens) (UniProt P00519)
# Assay: ABL1 kinase (ABL1-N-HiBiT) enzymatic inhibition screen - Functional assay
# Details: luminescence; series mostly up to 57.5 µM
# Procedure, shortened: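 ABL1-N-HiBiT enzyme (10 nM final) preincubated with compounds 30 min at room temperature in buffer with 87.5 uM ATP, then reacted with abltide peptide substrate 3 h at room temperature. Remaining ATP read by Kinase-Glo Plus luminescence.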
# Tyrosine-protein kinase ABL1 (Homo sapiens), sequence (P00519 whole entry, looked up): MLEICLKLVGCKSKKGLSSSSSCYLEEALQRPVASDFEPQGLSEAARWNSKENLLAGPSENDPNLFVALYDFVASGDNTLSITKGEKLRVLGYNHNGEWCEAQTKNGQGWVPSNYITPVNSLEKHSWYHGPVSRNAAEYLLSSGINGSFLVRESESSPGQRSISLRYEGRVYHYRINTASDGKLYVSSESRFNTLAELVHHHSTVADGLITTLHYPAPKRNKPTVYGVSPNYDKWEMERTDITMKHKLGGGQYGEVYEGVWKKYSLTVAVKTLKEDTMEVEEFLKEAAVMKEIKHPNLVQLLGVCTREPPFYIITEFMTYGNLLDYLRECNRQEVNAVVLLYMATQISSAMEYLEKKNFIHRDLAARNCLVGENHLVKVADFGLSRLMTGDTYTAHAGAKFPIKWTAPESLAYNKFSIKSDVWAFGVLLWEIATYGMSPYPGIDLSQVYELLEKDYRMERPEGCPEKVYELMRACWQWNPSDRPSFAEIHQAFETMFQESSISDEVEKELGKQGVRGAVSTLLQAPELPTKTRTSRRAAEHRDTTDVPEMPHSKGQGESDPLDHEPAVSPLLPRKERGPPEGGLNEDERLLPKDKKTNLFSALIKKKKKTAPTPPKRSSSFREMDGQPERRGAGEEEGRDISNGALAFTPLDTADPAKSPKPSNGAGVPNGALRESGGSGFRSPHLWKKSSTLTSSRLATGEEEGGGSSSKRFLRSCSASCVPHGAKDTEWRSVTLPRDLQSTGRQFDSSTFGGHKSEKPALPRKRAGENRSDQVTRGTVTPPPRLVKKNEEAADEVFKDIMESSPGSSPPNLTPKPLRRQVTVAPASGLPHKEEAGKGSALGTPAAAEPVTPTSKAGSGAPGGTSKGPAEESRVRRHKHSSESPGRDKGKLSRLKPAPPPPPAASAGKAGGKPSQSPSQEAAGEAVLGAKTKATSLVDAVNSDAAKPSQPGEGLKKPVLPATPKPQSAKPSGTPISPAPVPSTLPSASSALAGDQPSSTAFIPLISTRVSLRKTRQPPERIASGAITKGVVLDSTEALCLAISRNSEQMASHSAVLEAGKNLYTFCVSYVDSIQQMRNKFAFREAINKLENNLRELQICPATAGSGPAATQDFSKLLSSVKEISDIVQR
row,Compound,Potency
1,CCN1CCN(Cc2ccc(NC(=O)c3ccc(C)c(NC(=O)c4cncc(-c5cccs5)c4)c3)cc2C(F)(F)F)CC1,0.0168 µM (active)
2,CCN1/C(=C\C(C)=O)Sc2ccc(OC)cc21,inactive
3,COc1cc2c(N3CCN(C(=O)Nc4ccc(OC(C)C)cc4)CC3)ncnc2cc1OCCCN1CCCCC1,inactive
4,Cc1cc(O)c2c(c1)C(=O)c1cc(O)cc(O)c1C2=O,inactive
5,Cc1cccc(C)c1-n1c(=O)c2cnc(Nc3ccc(N4CCN(C)CC4)cc3)nc2n2c3ccccc3nc12,4.08 µM (active)
6,NC1CCC(Nc2nc(Nc3ccc(C(=O)N4CCCCC4)cc3)c3ncn(-c4cccc(F)c4)c3n2)CC1 (stereo unspecified),3.97 µM (active)
7,FC(F)(F)c1ccc(/C=C/c2nc(COc3ccc(CCCCn4ccnn4)cc3)co2)cc1,inactive
8,c1ccc2c(-c3cnn4cc(-c5ccc(N6CCNCC6)cc5)cnc34)ccnc2c1,0.127 µM (active)
9,Cc1cccc(/C=N/Nc2cc(N3CCOCC3)nc(OCCc3ccccn3)n2)c1,inactive
10,CCNC(=O)Nc1ccc(-c2nc3c(c(N4CCOC[C@@H]4C)n2)CCN(c2ncccn2)C3)cc1,inactive
11,C[C@@H]1CCNC(=O)c2cc3ccc(C(=O)Nc4nc5ccccc5n4CCCN(C)C)cc3n21,inactive
12,Cc1nc2ccc(-n3ncc(C(=O)c4cc5ccccc5[nH]4)c3N)cc2[nH]1,inactive
13,c1cc(-c2cc(C3CCNCC3)[nH]n2)ccn1,inactive
14,CCCS(=O)(=O)Nc1ccc(F)c(C(=O)c2c[nH]c3ncc(Cl)cc23)c1F,inactive
15,CCn1c(=O)c(-c2ccc(Cl)cc2Cl)cc2cnc(Nc3ccc(N4CCNCC4)c(F)c3)nc21,0.0629 µM (active)
16,COc1ccc(CNC(=O)Nc2ncc([N+](=O)[O-])s2)cc1,inactive
17,Cn1sc(=O)n(Cc2ccccc2)c1=O,inactive
18,C[C@@H]1CN(CC(=O)Nc2ccc3c(c2)Cc2cccc(-c4cc(=O)cc(N5CCOCC5)o4)c2S3)C[C@H](C)O1,inactive
19,Cc1cc(Nc2ncc3cc(-c4c(Cl)cccc4Cl)c(=O)n(C)c3n2)ccc1F,0.0375 µM (active)
20,S=C(NCc1ccc2c(c1)OCO2)N1CCN(c2ncnc3c2oc2ccccc23)CC1,inactive
21,CNS(=O)(=O)c1ccc2c(c1)/C(=C/c1[nH]c3c(c1CCCN1CCN(C)CC1)CCCC3)C(=O)N2,9.15 µM (active)

# From PubChem BioAssay AID1963317 (National Center for Advancing Translational Sciences (NCATS), 2024)
